The values that follow come from PubChem BioAssay (NCATS).

Results filed as inconclusive are left out. Activity calls are given as the source filed them. The call rests on the fitted dose curve; in most records, active means well fitted curve in the direction sought with a large enough effect; inconclusive means small, poorly fitted or top-dose-only effect, or another doubt; inactive means no such curve, though single readings can be large; an effect the other way counts as inactive or inconclusive.

The test system of one assay is MCC-13. Kind of assay: qHTS assay to identify novel small-molecules to repurpose for Merkel cell carcinoma treatment (AID 1296009). Further: nearly all actives have a fitted effect of over 60% in size. Further: potency means the concentration at half of the fitted maximal effect. The following applies: MCC and control cell lines, CellTiter-Glo viability, 72 h; series mostly up to 46 µM. A digest of the protocol:
(§1)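 CellTiter-Glo luminescence after 72 hr compound exposure at 37 degree celsius gave cell viability. Libraries NPC and MIPE were run as 8- and 11-point dose responses; RLUs normalized to DMSO (negative) and no-cell (cytotoxicity) controls.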
For orientation: In qHTS, concentration-response curves come from the screen itself.

In another assay the test system is MCC-26. The assay is described as above. The settings on record: MCC and control cell lines, CellTiter-Glo viability, 72 h; series mostly up to 46 µM. A digest of the protocol: as §1
Background: In ATP-based viability assays light output follows the ATP content of the culture.

The subject of the next assay is MKL-1. Described as above. The settings on record: MCC and control cell lines, CellTiter-Glo viability, 72 h; series mostly up to 46 µM. A digest of the protocol:
as §1

For the next assay, the system named is MKL-2. The description is as above. The following applies: MCC and control cell lines, CellTiter-Glo viability, 72 h; series mostly up to 46 µM. A digest of the protocol: as §1
Another assay relates to NIH3T3. The assay is described as above. The following applies: MCC and control cell lines, CellTiter-Glo viability, 72 h; at 44.8 µM (top of the series) unless noted. The method, boiled down:
as §1

A further assay concerns UISO. The description is as above. The settings on record: MCC and control cell lines, CellTiter-Glo viability, 72 h; series mostly up to 46 µM. The method, boiled down:
as §1

The subject of the next assay is WaGa. The description is as above. The settings on record: MCC and control cell lines, CellTiter-Glo viability, 72 h; series mostly up to 46 µM. A digest of the protocol: as §1
Another assay has as its system C33A. Kind of assay: Primary qHTS to identify gynecologic anti-cancer compounds using libraries of approved drugs and bioactive compounds (AID 1345084). Further: nearly all actives have a fitted effect of over 55% in size. The following applies: Gynecologic cancer cell panel viability, ATPlite luminescence, 48 h; series mostly up to 57.5 µM. The method, boiled down:
(§2)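 Five-concentration response, 48 h; readout is ATP-driven luciferase luminescence.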

In the next assay the test system is CASKI. The description is as above. The settings on record: Gynecologic cancer cell panel viability, ATPlite luminescence, 48 h; series mostly up to 57.5 µM. The method, boiled down: as §2

`CC(C)N(CC[C@H](c1ccccc1)c1cc(CO)ccc1O)C(C)C`: the Potency result with MCC-13, in the assay with MCC-26, in the assay with MKL-1, in the assay on MKL-2, in the assay on UISO and in the assay on WaGa was “inactive” throughout. In the assay with NIH3T3, the call was inactive.
For the compound `C[C@H]1O[C@H](O[C@H]2[C@H](O)[C@@H](O)[C@@H](O[C@H]3[C@H](O)[C@@H](O)C(O)O[C@H]3CO)O[C@H]2CO)[C@H](O)[C@@H](O)[C@H]1N[C@H]1C=C(CO)[C@@H](O)[C@H](O)[C@@H]1O` (some centres not stated), the Potency result in the assay on MCC-13, with MCC-26, in the assay on MKL-1, in the assay on MKL-2, in the assay with UISO and in the assay with WaGa was “inactive” in each case.
Take `CN(N=O)C(=O)N[C@H]1C(O)OC(CO)[C@@H](O)[C@H]1O` (some centres not stated): the Potency entry in the assay on MCC-13, in the assay on MCC-26, in the assay with MKL-1, in the assay on MKL-2, with UISO and in the assay on WaGa was “inactive” in each case.
Consider `COc1cc([C@@H]2c3cc4c(cc3[C@@H](O[C@@H]3O[C@@H]5CO[C@@H](c6cccs6)O[C@@H]5[C@H](O)[C@@H]3O)[C@H]3COC(=O)[C@H]23)OCO4)cc(OC)c1O`, for which the Potency was 1.66 µM (active) in the assay with MCC-13; 2.35 µM (active) in the assay with MCC-26; 0.235 µM (active) with MKL-1; 0.118 µM (active) in the assay on MKL-2; 1.87 µM (active) with UISO.
As to `NC(=O)c1ncn([C@@H]2O[C@H](CO)[C@@H](O)[C@@H]2O)c1N`, the Potency result in the assay with MCC-13, in the assay with MCC-26, with MKL-1, with MKL-2, in the assay with UISO and in the assay on WaGa was “inactive” in each case. Moreover, the call in the assay with NIH3T3 was inactive.
`C[C@H]1C[C@H]2[C@@H]3CCC4=CC(=O)C=C[C@]4(C)[C@@H]3C(=O)C[C@]2(C)[C@@]1(O)C(=O)CO`: the Potency result in the assay with MCC-13, in the assay on MCC-26, in the assay with MKL-1, with MKL-2, with UISO and in the assay with WaGa was “inactive” throughout. Also, the compound was classed as inactive in the assay with NIH3T3.
Turning to `C[C@H](O)[C@@H]1C(=O)N2C(C(=O)O)=C(S[C@@H]3CN[C@H](CNS(N)(=O)=O)C3)[C@@H](C)[C@@H]12`, the Potency entry with MCC-13, in the assay with MCC-26, in the assay on MKL-1, in the assay on MKL-2, in the assay on UISO and in the assay with WaGa was “inactive” throughout. The Potency entry in the assay with C33A and with CASKI was “inactive” throughout. For the same compound, the compound was called inactive with NIH3T3.
For the compound `C[C@H](CCC(=O)O)[C@H]1CC[C@H]2[C@@H]3[C@H](O)C[C@@H]4C[C@H](O)CC[C@]4(C)[C@@H]3CC[C@]12C`, the Potency entry in the assay with MCC-13, with MCC-26, in the assay with MKL-1, in the assay on MKL-2, with UISO and with WaGa was “inactive” throughout. For the same compound, the compound was called inactive in the assay on NIH3T3.
Regarding `Cc1cc(-c2nnc3n2CCCCC3)c(C)n1-c1ccccc1`, the Potency result with MCC-13, with MCC-26, with MKL-1 and in the assay with UISO was “inactive” throughout. The Potency with MKL-2 was 20.9 µM (active).
Take `CC(C)(O)Cn1c(NC(=O)c2ccc(-c3cn[nH]c3)s2)nc2cc(CN3CCOCC3)ccc21`: the Potency in the assay on MCC-13 was 2.96 µM (active); in the assay on MCC-26, 4.69 µM (active); in the assay with MKL-1 it was 1.18 µM (active); with MKL-2, 14.8 µM (active); with UISO, 1.87 µM (active).
Take `C[C@H]1COc2c(N3CCN(C)CC3)c(F)cc3c(=O)c(C(=O)O)cn1c23`: the Potency entry in the assay on MCC-13, with MCC-26, in the assay on MKL-1, in the assay on MKL-2, in the assay on UISO and in the assay on WaGa was “inactive” in each case. Besides, in the assay on NIH3T3, the compound was classed as inactive.
As for `N[C@H]1CN(c2c(F)cc3c(=O)c(C(=O)O)cn(C4C[C@@H]4F)c3c2Cl)CC12CC2` (some centres not stated), the Potency result with MCC-13, in the assay with MCC-26, in the assay with MKL-1, in the assay on MKL-2, with UISO and with WaGa was “inactive” throughout. Also, the Potency result in the assay with CASKI is “inactive”. Besides, the compound was called inactive with NIH3T3.
Regarding `NC(=O)c1ncn([C@@H]2O[C@H](CO)[C@@H](O)[C@@H]2O)c1O`, the Potency entry in the assay with MCC-13, with MCC-26, in the assay with MKL-1, with MKL-2, in the assay with UISO and in the assay with WaGa was “inactive” throughout.
`C[C@@H](Oc1ccc2[nH]nc(C=Cc3cnn(CCO)c3)c2c1)c1c(Cl)cncc1Cl`: the Potency in the assay on MCC-13 was 26.4 µM (active); in the assay on MCC-26, 16.6 µM (active); in the assay with MKL-1 it was 7.43 µM (active); with UISO, 20.9 µM (active). The Potency entry in the assay on MKL-2 is “inactive”.
In the same order, the values of `CCOC(=O)[C@H](CCc1ccccc1)N[C@@H](C)C(=O)N1[C@@H](C(=O)O)C[C@H]2CCC[C@@H]21` are “inactive”, “inactive”, “inactive”, “inactive” and 14.8 µM (active).
As to `COc1cc(C(C)C)c(Oc2cnc(NC(CO)CO)nc2N)cc1I`, the Potency entry in the assay with MCC-13, with MCC-26, with MKL-1, in the assay on MKL-2, with UISO and in the assay on WaGa was “inactive” throughout.
Turning to `CC(=O)NC(CS)C(=O)O` (configuration not stated), the Potency result in the assay with MCC-13, with MCC-26, in the assay on MKL-1, in the assay with MKL-2, with UISO and in the assay on WaGa was “inactive” in each case.
On to `CC(=O)N1CCN(c2ccc(OCc3nn(C)c(C)c3-c3cccc4c(CCCOc5cccc6ccccc56)c(C(=O)O)n(Cc5cccnc5)c34)cc2)CC1`, for which the Potency result with MCC-13 is “inactive”. Also, the Potency with MCC-26 was 16.6 µM (active); with MKL-1, 3.32 µM (active); with MKL-2, 0.296 µM (active); in the assay with UISO, 1.18 µM (active); in the assay on WaGa it was 0.0833 µM (active).
With `C[C@](Cc1c[nH]c2ccccc12)(NC(=O)OC1C2CC3CC(C2)CC1C3)C(=O)NC[C@H](NC(=O)CCC(=O)O)c1ccccc1` (some centres not stated), the Potency result with MCC-13, with MCC-26, in the assay with MKL-1, in the assay on MKL-2, in the assay with UISO and with WaGa was “inactive” each time.
`CC(=O)[C@]1(O)Cc2c(O)c3c(c(O)c2[C@@H](O[C@H]2C[C@H](N)[C@@H](O)[C@H](C)O2)C1)C(=O)c1ccccc1C3=O`: the Potency with MCC-13 is 0.662 µM (active); in the assay on MCC-26, 1.32 µM (active); in the assay with MKL-1, 0.148 µM (active); with MKL-2, 0.105 µM (active); in the assay with UISO, 0.59 µM (active); in the assay with WaGa it was 0.0833 µM (active).
As for `Cn1cc(-c2ccc3ncc(Cc4ccc5ncccc5c4)n3n2)cn1`, the Potency result in the assay on MCC-13, in the assay with MCC-26, with MKL-1, in the assay on MKL-2, with UISO and with WaGa was “inactive” each time.
With `CC(=CC(=O)Nc1ccccc1C(=O)O)c1ccc2ccccc2c1`, the Potency entry in the assay on MCC-13, in the assay on MCC-26, in the assay on MKL-1, in the assay with MKL-2, in the assay on UISO and with WaGa was “inactive” each time.
